# mcGAS RapidFire: inhibitors of mouse cGAS | Q8C6L5 | 0.18% of 130,000 active | inhibition, % at 12.5 µM | recombinant mouse cGAS, cGAMP by RapidFire MS | AID 1259397;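 active = inhibition of cGAS enzyme activity at or above 60%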;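 note: enzyme stimulated by 45 bp dsDNA with ATP and GTP substrates; cGAMP share of summed cGAMP plus half ATP and half GTP signals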
# Target sequence (Q8C6L5 whole entry, looked up): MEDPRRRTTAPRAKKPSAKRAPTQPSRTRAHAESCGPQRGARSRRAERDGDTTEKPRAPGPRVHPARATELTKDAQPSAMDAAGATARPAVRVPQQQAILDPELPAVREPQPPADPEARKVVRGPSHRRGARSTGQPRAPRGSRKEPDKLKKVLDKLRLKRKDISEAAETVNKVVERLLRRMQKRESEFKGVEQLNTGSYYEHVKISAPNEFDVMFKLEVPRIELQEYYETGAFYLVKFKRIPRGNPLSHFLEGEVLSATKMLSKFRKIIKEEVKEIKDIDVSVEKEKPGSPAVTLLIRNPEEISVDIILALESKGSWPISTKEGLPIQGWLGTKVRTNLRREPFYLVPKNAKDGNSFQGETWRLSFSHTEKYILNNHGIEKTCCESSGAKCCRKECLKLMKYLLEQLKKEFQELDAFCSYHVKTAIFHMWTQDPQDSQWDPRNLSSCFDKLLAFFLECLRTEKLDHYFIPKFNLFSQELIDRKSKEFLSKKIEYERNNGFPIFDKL
# * = called active by the depositor; ! = not active in a repeat. This is one part of a sample in which hits are shown more often than they occur.
SMILES,mcGAS RapidFire
CC(C)CC(C)n1nccc1NC(=O)c1cncc(Br)c1 (stereo not given),-6.4
CC(=O)[C@]1(O)Cc2c(O)c3c(c(O)c2[C@@H](O[C@H]2C[C@H](N)[C@H](O)[C@H](C)O2)C1)C(=O)c1ccccc1C3=O,90.4*
CCOC(C)c1nc(CSc2nnnn2C2CCCC2)cs1 (stereo not given),1.5
COc1ccc2[nH]c(=O)c(CN3CCCOC(Cn4cccn4)C3)cc2c1 (stereo not given),-13.0
COc1cccc2cc(CNC(C)c3ccc(F)c(F)c3)oc12 (stereo not given),67.1*
CC(=C(C#N)C#N)c1ccc2c(c1)OCO2,-1.9
CCCC1CCCN(C(=O)c2cc3ccccc3cc2O)CC1 (stereo not given),-12.5
CCOC(=O)CN1C(=O)CSC1=CC#N,82.5*
CCN(CC)S(=O)(=O)c1cccc(C(=O)N=Nc2c(O)n(CC(C)C)c3ccccc23)c1,-4.3
O=S(=O)(NCc1ccccc1)Nc1cccc(-c2cnco2)c1,-9.4
CCCN(Cc1nccn1C)C(=O)c1oc(CC)nc1C,-8.2
CC(C)(C)C(=O)CN1C(=O)NC(C)(c2ccc(Br)cc2)C1=O (stereo not given),-4.7
Cc1cc(-c2nnc3sc(-c4ccc5ccccc5n4)nn23)n[nH]1,-7.0
CCn1cc(C(=O)O)c(=O)c2cc3c(cc21)OCO3,-9.1
O=C(Nc1ccc(-c2noc(-c3ccccc3Br)n2)cc1)c1cccc(Cl)c1,-3.9
CNC(=O)CN(CCC#N)CC(C)(C)C,-5.9
CCOc1ccc(-c2n[nH]c(=S)n2-c2ccccc2F)cc1,10.7
Cc1ccccc1CC1(CO)CCCN(C(=O)CN2CCOc3ccccc3C2)C1 (stereo not given),-9.0
Cc1ccc(Cl)cc1N=Cc1nc(-c2ccc(Cl)cc2)oc1O,-19.4
CCN1C(=O)NC(c2ccccc2[N+](=O)[O-])C(C(=O)OCCOC)=C1C (stereo not given),-8.1
Cc1cccc(C)c1N=C1NC(=O)/C(=C/C2=Cc3ccccc3OC2)S1,-14.5
O=S(=O)(c1ccc(S(=O)(=O)N(CCO)c2ccccc2)cc1)N1CCCC1,-20.1
CCOC(=O)N=Nc1c(O)[nH]c2c(C)c(C)ccc12,-6.8
CN(C)S(=O)(=O)c1cccc(CS(=O)(=O)CCC(=O)NC2CC2)c1,-6.2
CCCCc1nc(CN2CCCN(Cc3nccn3C)CC2)no1,-28.2
SMILES,mcGAS RapidFire
O=C1C=CC(=O)N1c1ccccc1,-6.4
COCCOC(=O)C1=C(C)N(C)C(=O)NC1c1ccccc1[N+](=O)[O-] (stereo not given),-7.6
C=CCN(C1CCCC1)S(=O)(=O)C1CON(C)C1c1ccc(OC)cc1 (stereo not given),-2.1
CC(C)CNC(=O)CN1CCN(Cn2nc(Nc3ccccc3Cl)sc2=S)CC1,-6.2
CC1CCN(Cc2csc(NC(=O)CC3OC(=O)c4ccccc43)n2)CC1 (stereo not given),-1.8
Cc1cc(NC(=O)CN(C)CCNC(=O)C2CCCC2)no1,-8.7
Nc1ccc(O)c(C(=O)O)c1,-4.4
COC(=O)C1=C(C)NC(C)=C(C(=O)OC)C1c1ccccc1[N+](=O)[O-],73.2*!
N#Cc1c(N)oc2c3c(c(O)cc12)C(=O)c1ccccc1C3=O,68.5*
CCC(C)[n+]1c(C)cc(C=C2Sc3ccccc3N2CC)cc1C (stereo not given),-10.4
CCOC(=O)C1=C(C)NC(C)=C(C(=O)OC)C1c1cccc([N+](=O)[O-])c1 (stereo not given),-13.1
COc1ccccc1-c1ccc(C(=O)N2CCN(C)C(C)C2)cc1 (stereo not given),-8.2
COC(=O)C1=C(C)NC(C)=C(C(=O)OCC(C)C)C1c1ccccc1[N+](=O)[O-] (stereo not given),65.3*!
Cc1[nH]n(-c2nc3ccccc3s2)c(=O)c1C=NC1CCN(Cc2ccccc2)CC1,-6.3
COC(=O)c1cc(C(C)C)nc2c1c(C)nn2C1CCS(=O)(=O)C1 (stereo not given),-9.8
CCC1CN(C(=O)CCC(=O)Nc2cc(C)ccc2F)CCN1 (stereo not given),-20.2
Cc1cc(O)c(C=O)c(O)c1C(=O)O,81.8*
CCN(CC)CCNC(=O)c1cc(N2CCCCCC2)ccn1,-18.8
COC(=O)C(=Cc1cc(C)n(CC(F)(F)F)c1C)C(C)=O,-12.5
c1ccc2c(c1)OCC(c1nn3c(CN4CCCCCC4)nnc3s1)O2 (stereo not given),69.5*
N#Cc1cccc(N/N=C2\CCn3cccc32)c1,-7.2
O=C(Nc1cc(C(F)(F)F)ccc1-n1cncn1)c1ccc2c(c1)OCCO2,-14.5
O=C1NC(=S)SC1=Cc1ccccc1[N+](=O)[O-],2.4
CCC(C)Oc1cccc(NC(=O)CC(C)(C)C(=O)O)c1 (stereo not given),2.2
O=C(CSc1nc2[nH]ncc2c(=O)[nH]1)Nc1ccc(F)cc1F,-1.4
Cc1ccc(Cl)cc1N=Cc1nc(-c2cccc3ccccc23)oc1O,82.6*
CC(C)(C)c1ccc(C(=O)Nc2n[nH]c(C(F)(F)F)n2)cc1,-1.0
c1ccc(-c2[nH]cnc2-c2cccc(CN3CCOCC3)c2)cc1,-9.1
Cc1ccc(NC(=O)c2ccc(S(N)(=O)=O)c(C)c2)cc1C,-10.6
